dFosB activator – mouse delta FosB homodimer activation; AID 493131; activation, % at 25 µM; P13346; purified delta FosB, TAMRA-CDK5 oligo fluorescence polarization; percent of positive-control signal above neutral wells; 340,000 tested, 0.99% active;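 active = mean activation above about 17%, with every replicate also reaching it, limit read from the data, passing the limit was not always enough; inconclusive = only one of the two conditions met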
Target sequence (P13346 whole entry, looked up): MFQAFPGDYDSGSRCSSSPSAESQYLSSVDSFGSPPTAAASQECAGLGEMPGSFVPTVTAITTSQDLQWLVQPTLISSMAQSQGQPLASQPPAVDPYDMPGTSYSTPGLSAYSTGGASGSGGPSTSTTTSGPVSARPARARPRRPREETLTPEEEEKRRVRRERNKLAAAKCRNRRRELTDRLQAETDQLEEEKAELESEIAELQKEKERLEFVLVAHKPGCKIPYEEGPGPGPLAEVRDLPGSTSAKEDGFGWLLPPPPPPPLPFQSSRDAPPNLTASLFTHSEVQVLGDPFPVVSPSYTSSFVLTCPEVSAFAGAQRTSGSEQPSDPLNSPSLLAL
HSP90 refold inh – blocks HSP90-mediated luciferase refolding in reticulocyte lysate; Rabbit reticulocyte lysate, luciferase refolding luminescence, 3 h; inhibition, % at 5.6 µM; 290,000 tested, 0.91% active;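 active = inhibition above the screen-wide mean plus 3 SD, computed separately per campaign, cut at about 16% in these data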;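 also: inhibitors lower the luminescence because luciferase stays unfolded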
HSF-1 act – increases HSF-1 driven luciferase reporter signal; 300,000 tested, 1.7% active; activation, % at 9 µM; NIH3T3-HGL HSF-1 luciferase reporter, MG132, 8 h; 100% = twice DMSO control signal;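 active = mean replicate activation of at least 50% with a set share of replicates each reaching 50%; inconclusive = only one of those two conditions met; inactive = mean below 50% and too few replicates reaching it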
HSF1 inh – HSF1 inhibition | NIH3T3-HGL HSE-luciferase, MG132-induced, luminescence 8 h; active compounds read low | activity change, negative = inhibition, % at 7.5 µM (by protocol) | 300,000 tested, 0.77% active;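 active = more than half of replicate wells show activity change below -50%, luminescence cut by over half; inconclusive = some wells, but at most half, below -50%; inactive = no replicate well below -50%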;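 also: luciferase reports HSF-1 transcriptional activity via heat shock element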
MPTP inh – inhibitors of mitochondrial permeability transition pore; isolated mouse mitochondria, Ca2+ swelling absorbance, 30 min; inhibition, % at 10 µM; 360,000 tested, 1.4% active;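 active = inhibition of 50% or more, scaled per plate between neutral and stimulator controls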
Platelet DG rel – platelet dense granule release activity; human platelet-rich plasma, SFLLRN dense granule ATP release, luminescence; inhibition, %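 (compounds screened at 7.5 µM in platelet-rich plasma)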; 300,000 tested, 0.22% active; AID 1663;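 active = mean replicate score, as percent of positive control, at or above 50; inconclusive = mean below 50 but at least one replicate at or above 50; inactive = mean and every replicate below 50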
Large screens that a line does not name were inactive. Only some compounds are listed: those with a hit (about 4.9% of all), similar ones and a draw of the others.

O=C(O)c1cc(N/N=C/c2ccc(-c3ccccc3)cc2)ccc1Cl	HSP90 refold inh 29
O=C1c2cccc3cc([N+](=O)[O-])cc(c23)C(=O)N1CCN1CCCC1	dFosB activator 58, HSF-1 act 61
COC(=O)[C@H](C)NC(=O)Nc1cccc(C(F)(F)F)c1	none
Cc1ccc(C)n1NC(=O)c1ccccc1[N+](=O)[O-]	none
Oc1ccc(/C=N/Nc2nccnc2Cl)c(O)c1	Platelet DG rel 135
Cn1c(/C=C/c2ccc([N+](=O)[O-])o2)nc2ccccc2c1=O	HSF-1 act 62
CC1(C(=O)NCc2cccc3ccccc23)CCN1Cc1ccccc1OC(F)F (stereo not given)	none (no result: dFosB activator, HSP90 refold inh, HSF-1 act, HSF1 inh, Platelet DG rel)
COCCCn1c(C(=O)NC2CCCCC2C)cc2c(=O)n3cccc(C)c3nc21 (stereo not given)	HSF-1 act 71
Cc1cccc(-c2cc(C(=O)Nc3ccncc3)c3ccccc3n2)c1	HSF-1 act 63
CCC(C)NC(=O)Cc1c(OC)ccc2cc(Br)ccc12 (stereo not given)	HSF-1 act 62
CCOCCCNC(=S)N(Cc1ccco1)Cc1cc2cc3c(cc2[nH]c1=O)OCCO3	none
CC1CN(C(=O)c2ccc(COc3ccc(C(C)C)cc3)o2)CC(C)O1 (stereo not given)	HSF-1 act 60
CCOC(=O)N/N=C/c1c(C)nn(-c2cccc(C(F)(F)F)c2)c1Cl	none
O=C(Cc1cccs1)N=Nc1c(O)[nH]c2ccc(Br)cc12	none (no result: HSF-1 act, HSF1 inh)
CN(C(=S)NC(=O)/C=C/c1ccc(F)cc1)C1CCCCC1	HSF-1 act 67
Oc1ccc(/C=N/Nc2ncc(Br)cn2)c(O)c1	HSF-1 act 79
Nc1ccc(Sc2cnn(-c3ccccc3)c(=O)c2Cl)cc1	HSF-1 act 57.3
O=Cc1ccc(OCc2nnsc2Cl)cc1	none
O=C(N/N=C/c1cccc(O)c1)c1ccccc1O	none
COC(=O)c1sccc1NC(=O)/C=C/c1ccc(Cl)cc1	HSF-1 act 75.7
Nc1ccccc1-n1c(=O)n(Cc2ccccc2F)c(=O)c2[nH]cnc21	none
CCOC(=O)C1CCCN(CC(=O)Nc2c(C(=O)OC)[nH]c3ccccc23)C1 (stereo not given)	HSF-1 act 60
COCCNC(=O)C1CCCN(C(=O)c2ccc3ccccc3n2)CC1 (stereo not given)	none (no result: dFosB activator, HSP90 refold inh, HSF-1 act, HSF1 inh, Platelet DG rel)
C/C(N)=C(/C#N)C(=O)CSc1nnc(Nc2ccccc2)s1	HSF-1 act 55.3
Cc1ccc(/C=C/C(=O)NC(=S)Nc2ccccc2C(=O)NC2CCCCC2)cc1	none
Clc1cccc(/C=N\Nc2nccs2)c1	HSF-1 act 142.8
CCOC(=O)CC(NC(=O)c1cc2cccc(OC)c2oc1=O)c1ccc(OC)cc1 (stereo not given)	none
CCN(CC)CCOC(=O)c1ccc(N/C=C(/C#N)c2nc(-c3ccc4c(c3)OCO4)cs2)cc1	dFosB activator 93
CCOC(=O)[C@]12CCC=C1N(Cc1cccc3ccccc13)C(=O)[C@H](CC(=O)N1CCCC1)C2	none (no result: dFosB activator, HSP90 refold inh, HSF-1 act, HSF1 inh, Platelet DG rel)
CC(/C=C1\SC(=S)N(NS(=O)(=O)c2ccccc2)C1=O)=C\c1ccccc1	none
BrC(/C=N/Nc1nc(N2CCOCC2)nc(N2CCOCC2)n1)=C/c1ccccc1	HSF-1 act 64.2
CC(=O)Nc1nc(-c2ccc([N+](=O)[O-])cc2)cs1	none
COc1cc(NC(=O)c2cccnc2Sc2ccc(C)c(C)c2)cc(OC)c1OC	none
O=C(CCC(=O)Nc1ccc(Br)cc1)N/N=C/c1ccccc1O	dFosB activator 29
O=S(=O)(N/N=C\c1ccc(-c2ccccc2Cl)o1)c1ccccc1	none
COC(=O)c1ccc(CN(c2ccc(C(=O)O)c(O)c2)S(=O)(=O)c2ccc(Cl)c([N+](=O)[O-])c2)cc1	none
O=S(=O)(Nc1cccc2ccccc12)c1ccccc1	HSF-1 act 61.0
CNC(=O)c1ccc(-c2ccc(F)cc2)s1	none
COc1ccc(-c2nc3cc(C)ccn3c2NCc2ccc3c(c2)OCO3)cc1	HSF-1 act 54.6
Cc1cc([N+](=O)[O-])ccc1NC(=O)c1cccc(NC(=O)C(C)C)c1	HSF-1 act 57.9
Fc1ccc(-n2cc(-c3ccccc3)c3c(N4CCOCC4)ncnc32)cc1	HSF1 inh -52
Oc1c(Br)cc(Br)cc1C=Nc1cccc2ncccc12	HSF-1 act 62 (no result: HSP90 refold inh)
Cc1ccc(S(=O)(=O)NCc2ccccc2)cc1C(=O)N1CCCCCCC1	none (no result: HSP90 refold inh)
COc1cccc(CNCCO)c1OCc1ccccc1Cl	none
CC(C)(C)C(CN1CCCC1)OC(=O)c1ccccc1 (stereo not given)	HSF1 inh -80
Cc1cc(C)cc(NC(=O)CN(C)S(=O)(=O)c2cnc[nH]2)c1	HSF-1 act 80
OCc1cc(Br)ccc1OCc1nc2ccccc2s1	HSF-1 act 71
COc1ccc(NC(C)C(=O)Nc2cccc(S(=O)(=O)N3CCOCC3)c2)cc1OC (stereo not given)	none (no result: HSP90 refold inh, HSF-1 act, HSF1 inh, Platelet DG rel)
N=c1c(S(=O)(=O)c2ccc(Cl)cc2)cc2c(=O)n3ccccc3nc2n1Cc1ccco1	HSF-1 act 137
O=C(Cc1ccccc1)N/N=C/c1cc(Br)cc(Br)c1O	dFosB activator 39, HSP90 refold inh 16
O=C(CCC(=O)Nc1ccc(F)cc1)N/N=C/c1ccccc1	dFosB activator 18
c1coc(CSc2ncnc3c2oc2ccccc23)c1	HSF-1 act 66
O=C(NCc1ccc2c(c1)OCO2)C1CCCN1C(=O)Nc1ccc(Cl)cc1 (stereo not given)	none
Cc1cccc(NC(=O)c2ccc(S(=O)(=O)N3CCC(C)CC3)cc2)n1	none
Cc1cc(C)cc(SCc2noc(C(=O)NCc3ccccc3)c2C(=O)NCc2ccccc2)c1	HSF1 inh -60.0 (no result: HSP90 refold inh)
Cc1cccc(C2c3[nH]c4ccccc4c3CCN2Cc2cnn(-c3ccc(F)cc3)c2)n1 (stereo not given)	HSF-1 act 56
Cc1ccsc1/C=C1/SC(N2CC(C)OC(C)C2)=NC1=O (stereo not given)	HSF-1 act 52
COc1ccccc1CN1CC(C(=O)NCCN2CCNC2=O)CCC1=O (stereo not given)	HSF1 inh -73
O=C(COC(=O)c1c(F)cccc1F)Nc1cccc(S(=O)(=O)N2CCCCC2)c1	none (no result: dFosB activator, HSP90 refold inh, HSF-1 act, HSF1 inh, Platelet DG rel)
O=C1Nc2cc(C(=O)NCCN3CCCCCC3)ccc2S/C1=C/c1ccccc1F	none (no result: dFosB activator, HSP90 refold inh, HSF-1 act, HSF1 inh, Platelet DG rel)
O=c1c(Br)c(Br)cnn1-c1ccccc1	none (no result: HSF-1 act, HSF1 inh, Platelet DG rel)
COc1ccc(Br)cc1CNC(=O)c1ccc2c(c1)N(C)CCS2	Platelet DG rel 97
Brc1ccc(-c2cn3c(n2)SCC3)cc1	HSF-1 act 63
CCS(=O)(=O)NC(C)C(c1cccs1)N1CCN(c2ccc(OC)cc2)CC1 (stereo not given)	none
O=C(O)c1ccc(/C=N/Nc2cccc(C(F)(F)F)c2)cc1	HSF-1 act inconclusive
CCc1nnc(NS(=O)(=O)c2ccc(N=Cc3c(C)[nH]n(-c4ccc(Cl)cc4)c3=O)cc2)s1	none
COc1ccc([C@H]2CC(=O)C=C(c3cc4ccccc4c4ccccc34)C2)cc1	none (no result: HSP90 refold inh, HSF-1 act, HSF1 inh, Platelet DG rel)
Cc1nc2sc3c(NCc4ccco4)ncnc3c2c2c1COC(C)(C)C2	HSF1 inh -89
CCCCNC(=S)N(Cc1ccco1)Cc1cc2cc3c(cc2[nH]c1=O)OCCO3	HSF-1 act 156
CNS(=O)(=O)c1ccc(C(=O)NCC(=O)NC(C)c2cccs2)cc1 (stereo not given)	none (no result: HSP90 refold inh, HSF-1 act, HSF1 inh, Platelet DG rel)
